In PubChem BioAssay AID1159580 (chemical genetic matrix, 2015):
Among all 5,500 compounds or so, about 2,000 (36%) were called active. About 18% were inconclusive and are not listed. No stated cut-off is given here; in the data, active means normalized growth mostly below about 0.91 (no sharp cut-off); inconclusive means no clear call, values can overlap the other calls; inactive means mostly above about 0.92. The list shows a part of the results.

Assay: chemical genetic growth profiling, strain panel (AID 1159580);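 further: tested at 20 µM; growth read once vehicle control cultures reached saturation at 30 °C; 1 = growth at the plate median or of vehicle wells; lower values mean less growth of the strain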
Details: S. cerevisiae deletion strains, growth OD

Measured: normalized growth

C[C@@H]1OC(O[C@H]2C(O[C@H]3CC[C@@]4(C)C(CC[C@]5(C)C4CC=C4C6CC(C)(C)CC[C@]6(C(=O)O)CC[C@]45C)[C@]3(C)CO)OC[C@H](O)[C@@H]2O)[C@H](O)[C@H](O)[C@H]1O (stereo not given in full)
active: locus YAL021C, strain ccr4, hits give low values 0.0607 | locus YAL026C, strain drs2, hits give low values 0.0592 | locus YAL030W, strain snc1, hits give low values 0.0552 | locus YBL061C, strain skt5, hits give low values 0.058 | locus YBR009C, strain hhf1, hits give low values 0.061 | locus YBR021W, strain FUR4, hits give low values 0.267 | locus YBR023C, strain chs3, hits give low values 0.0603 | locus YBR171W, strain sec66, hits give low values 0.0767 | locus YBR229C, strain ROT2, hits give low values 0.32 | locus YBR231C, strain swc5, hits give low values 0.0595 | locus YBR279W, strain paf1, hits give low values 0.0577 | locus YCL011C, strain gbp2, hits give low values 0.0544 | locus YCL016C, strain dcc1, hits give low values 0.0589 | locus YCL029C, strain bik1, hits give low values 0.0636 | locus YCL061C, strain MRC1, hits give low values 0.0604 | locus YCL069W, strain vba3, hits give low values 0.0603 | locus YCR088W, strain abp1, hits give low values 0.059 | locus YDL005C, strain med2, hits give low values 0.0706 | locus YDL035C, strain GPR1, hits give low values 0.483 | locus YDL040C, strain nat1, hits give low values 0.0557 | locus YDL074C, strain BRE1, hits give low values 0.269 | locus YDL101C, strain DUN1, hits give low values 0.44 | locus YDL185W, strain tfp1, hits give low values 0.0554 | locus YDL192W, strain arf1, hits give low values 0.0745 | locus YDR001C, strain nth1, hits give low values 0.0586 | locus YDR069C, strain doa4, hits give low values 0.0606 | locus YDR101C, strain arx1, hits give low values 0.0695 | locus YDR137W, strain rgp1, hits give low values 0.0801 | locus YDR159W, strain sac3, hits give low values 0.0844 | locus YDR162C, strain NBP2, hits give low values 0.299 | locus YDR195W, strain ref2 0.105 | locus YDR297W, strain sur2, hits give low values 0.0548 | locus YDR318W, strain mcm21, hits give low values 0.0705 | locus YDR334W, strain swr1, hits give low values 0.0629 | locus YDR335W, strain msn5, hits give low values 0.0601 | locus YDR388W, hits give low values 0.0545 | locus YDR392W, strain spt3, hits give low values 0.0915 | locus YDR502C, strain sam2, hits give low values 0.0793 | locus YEL003W, strain gim4, hits give low values 0.0528 | locus YEL037C, strain rad23, hits give low values 0.0576 | locus YEL061C, strain CIN8 (second series), hits give low values 0.0604 | locus YEL061C, strain CIN8, hits give low values 0.447 | locus YER015W, strain faa2, hits give low values 0.059 | locus YER016W, strain bim1, hits give low values 0.059 | locus YER110C, hits give low values 0.0996 | locus YER111C, strain swi4, hits give low values 0.0703 | locus YER155C, strain BEM2 (second series), hits give low values 0.0853 | locus YER155C, strain BEM2, hits give low values 0.124 | locus YER167W, strain BCK2, hits give low values 0.24 | locus YFR010W, strain ubp6, hits give low values 0.0632 | locus YGL078C, strain dbp3, hits give low values 0.056 | locus YGL086W, strain mad1, hits give low values 0.0905 | locus YGL167C, strain pmr1, hits give low values 0.0718 | locus YGL173C, strain kem1, hits give low values 0.0643 | locus YGL227W, strain vid30, hits give low values 0.0617 | locus YGL240W, strain doc1, hits give low values 0.0707 | locus YGL248W, strain PDE1, hits give low values 0.422 | locus YGL253W, strain hxk2, hits give low values 0.053 | locus YGR078C, strain PAC10, hits give low values 0.325 | locus YGR135W, strain pre9, hits give low values 0.136 | locus YGR252W, strain gcn5, hits give low values 0.157 | locus YHR013C, strain ard1, hits give low values 0.114 | locus YHR027C, strain rpn1, hits give low values 0.0611 | locus YHR030C, strain SLT2, hits give low values 0.103 | locus YHR079C, strain IRE1 (second series), hits give low values 0.0576 | locus YHR094C, strain hxt1, hits give low values 0.0605 | locus YHR129C, strain ARP1, hits give low values 0.202 | locus YHR142W, strain chs7, hits give low values 0.0688 | locus YHR200W, strain rpn10, hits give low values 0.0676 | locus YIL066C, strain RNR3, hits give low values 0.457 | locus YIL073C, strain SPO22, hits give low values 0.285 | locus YIL125W, strain kgd1, hits give low values 0.0561 | locus YIR030C, strain dcg1, hits give low values 0.0652 | locus YJL092W, strain hpr5, hits give low values 0.0579 | locus YJL095W, strain BCK1 (second series), hits give low values 0.0567 | locus YJL095W, strain BCK1, hits give low values 0.143 | locus YJL115W, strain asf1, hits give low values 0.069 | locus YJL129C, strain trk1, hits give low values 0.0793 | locus YJL134W, strain LCB3, hits give low values 0.187 | locus YJL154C, strain vps35, hits give low values 0.0589 | locus YJL164C, strain tpk1, hits give low values 0.0589 | locus YJL166W, strain qcr8, hits give low values 0.0599 | locus YJL168C, strain set2, hits give low values 0.0664 | locus YJL187C, strain SWE1 (second series), hits give low values 0.48 | locus YJL187C, strain SWE1, hits give low values 0.0554 | locus YJR043C, strain POL32, hits give low values 0.42 | locus YKL009W, strain mrt4, hits give low values 0.0928 | locus YKL068W, hits give low values 0.0555 | locus YKL085W, strain MDH1 (second series), hits give low values 0.0602 | locus YKL085W, strain MDH1, hits give low values 0.0602 | locus YKL160W, strain elf1, hits give low values 0.0617 | locus YKR001C, strain vps1, hits give low values 0.0888 | locus YKR026C, strain gcn3, hits give low values 0.0618 | locus YKR091W, strain srl3, hits give low values 0.0568 | locus YLL001W, strain dnm1, hits give low values 0.0585 | locus YLL026W, hits give low values 0.0562 | locus YLL041C, strain sdh2, hits give low values 0.0555 | locus YLR027C, strain aat2, hits give low values 0.0549 | locus YLR039C, strain RIC1, hits give low values 0.135 | locus YLR058C, strain SHM2, hits give low values 0.414 | locus YLR102C, strain apc9, hits give low values 0.0668 | locus YLR221C, strain rsa3, hits give low values 0.0578 | locus YLR258W, strain gsy2, hits give low values 0.0581 | locus YLR262C, strain YPT6 (second series), hits give low values 0.0763 | locus YLR262C, strain YPT6, hits give low values 0.153 | locus YLR268W, strain sec22, hits give low values 0.0705 | locus YLR320W, strain mms22, hits give low values 0.0834 | locus YLR330W, strain CHS5, hits give low values 0.213 | locus YLR342W, strain FKS1 (second series), hits give low values 0.286 | locus YLR342W, strain FKS1, hits give low values 0.0611 | locus YLR357W, strain rsc2, hits give low values 0.11 | locus YLR370C, strain arc18, hits give low values 0.0593 | locus YLR371W, strain rom2, hits give low values 0.0622 | locus YLR384C, strain iki3, hits give low values 0.0588 | locus YLR418C, strain cdc73, hits give low values 0.114 | locus YML016C, strain PPZ1, hits give low values 0.214 | locus YML032C, strain rad52, hits give low values 0.0701 | locus YML120C, strain ndi1, hits give low values 0.0572 | locus YML124C, strain tub3, hits give low values 0.0681 | locus YMR058W, strain fet3, hits give low values 0.0577 | locus YMR078C, strain ctf18, hits give low values 0.0754 | locus YMR125W, strain sto1, hits give low values 0.0713 | locus YMR129W, hits give low values 0.0556 | locus YMR205C, strain PFK2, hits give low values 0.0864 | locus YMR223W, strain ubp8, hits give low values 0.0761 | locus YMR231W, strain pep5, hits give low values 0.0636 | locus YMR263W, strain SAP30, hits give low values 0.185 | locus YMR307W, strain GAS1, hits give low values 0.117 | locus YNL067W, strain RPL9B, hits give low values 0.471 | locus YNL071W, strain lat1, hits give low values 0.0594 | locus YNL128W, strain TEP1, hits give low values 0.401 | locus YNL209W, strain ssb2, hits give low values 0.0578 | locus YNL233W, strain BNI4, hits give low values 0.167 | locus YNL248C, strain rpa49, hits give low values 0.0674 | locus YNL250W, strain rad50, hits give low values 0.0622 | locus YNL271C, strain bni1, hits give low values 0.058 | locus YNL298W, strain CLA4, hits give low values 0.0574 | locus YNL307C, strain MCK1, hits give low values 0.0651 | locus YNL322C, strain KRE1 (second series), hits give low values 0.0635 | locus YNR049C, strain mso1, hits give low values 0.0575 | locus YNR052C, strain pop2, hits give low values 0.0612 | locus YOL147C, strain pex11, hits give low values 0.0641 | locus YOR001W, strain rrp6, hits give low values 0.0642 | locus YOR061W, strain CKA2, hits give low values 0.723 | locus YOR069W, strain VPS5, hits give low values 0.193 | locus YOR070C, strain gyp1, hits give low values 0.0577 | locus YOR080W, strain dia2, hits give low values 0.0631 | locus YOR083W, strain WHI5, hits give low values 0.0595 | locus YOR106W, strain vam3, hits give low values 0.0596 | locus YOR136W, strain idh2, hits give low values 0.0808 | locus YOR144C, strain elg1, hits give low values 0.0575 | locus YOR184W, strain ser1, hits give low values 0.0762 | locus YOR265W, strain rbl2, hits give low values 0.0556 | locus YOR270C, strain vph1, hits give low values 0.0934 | locus YOR290C, strain snf2, hits give low values 0.0761 | locus YOR316C, strain cot1, hits give low values 0.0649 | locus YPL051W, strain arl3, hits give low values 0.0588 | locus YPL078C, strain atp4, hits give low values 0.0628 | locus YPL106C, strain sse1, hits give low values 0.0896 | locus YPL240C, strain hsp82, hits give low values 0.0548 | locus YPR119W, strain clb2, hits give low values 0.0662 | locus YPR141C, strain kar3, hits give low values 0.0612 | locus YPR163C, strain tif3, hits give low values 0.0699 | locus YPR167C, strain met16, hits give low values 0.0649 | strain wtn01, hits give low values 0.0783
